According to PMC6212790, “How bacterial xenogeneic silencer rok distinguishes foreign from self DNA in its resident genome”:
Over roughly 33,000 sequences, “e-score” has its median near -0.038; the highest 2% begin near 0.33. Many of the other results were omitted from the sample, so the highest values are more common in it than they were.

molecular target: T1, GST-Rok-C97-191 (Bacillus subtilis subsp. subtilis str. …, UniProt O34857 97-191); assay: protein binding microarray; Rok is a gene silencer of Bacillus subtilis; high values mean tight binding; settings: protein: recombinant; tags: GST (pTH5325, pDEST15-Magic modified); dsDNA, one strand shown
T1 sequence: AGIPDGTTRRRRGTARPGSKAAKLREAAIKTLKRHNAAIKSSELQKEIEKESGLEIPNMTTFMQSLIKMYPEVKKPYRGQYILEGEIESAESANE
Procedure, shortened: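 Each has a 25-mer constant primer and a 35-mer variable part from a de Bruijn sequence of order 10, covering every non-palindromic 8-mer at least 32 times (palindromic 16). Preference for each 8-mer is given as a rank-based, unitless enrichment score (E-score). Its range runs from 0.5 (most favored) to −0.5 (most disfavored).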

Row | Sequence | binding signal [E-score]
1 | TTACTGAA | 0.144
2 | AAGTAGGA | 0.0873
3 | TGGCTGAA | 0.00639
4 | GCATATTA | 0.153
5 | AACTACCG | 0.41
6 | AAAATATC | 0.186
7 | AGAAACTA | 0.377
8 | GAGTTTCA | -0.0326
9 | GCGGTTCC | -0.143
10 | AGTAGCTC | 0.14
11 | GTATAAAC | 0.137
12 | TCCGAGCA | 0.113
13 | GCTAATAA | 0.212
14 | ATATCTTC | 0.344
15 | ACTATACG | 0.0223
16 | ATAACTAC | 0.323
17 | ACCACTCG | -0.181
18 | AGTATACA | 0.178
19 | CTGGAGGA | -0.0909
20 | GATAGAGA | 0.104
21 | GTAGAAAC | 0.435
22 | CCAATTAG | -0.111
23 | GATATGTA | 0.303
24 | AACCGATA | 0.108
25 | AGACAGTA | 0.0933

Row | Sequence | binding signal [E-score]
26 | TACTTCTA | 0.374
27 | CCTATCTA | 0.319
28 | ATGATCCA | 0.0416
29 | AACCCCTG | -0.151
30 | AGAATTTG | 0.161
31 | CCGGACCG | -0.0456
32 | CTGCTCCA | -0.00585
33 | AGTGGTAC | 0.202
34 | AGTAGTTG | 0.393
35 | GTCCAATA | 0.0328
36 | CGGAATTC | 0.0787
37 | TGATATAA | 0.309
38 | AATATACT | 0.367
39 | ATTATCTA | 0.385
40 | GGGGCTAA | -0.0896
41 | AAAGGTAG | 0.316
42 | CGTGTAAC | 0.0552
43 | AACTGAAC | 0.106
44 | CGATATTA | 0.286
45 | AAGAAATA | 0.145
46 | AGAGTAGA | 0.143
47 | TACTACAA | 0.303
48 | AAGGTTGG | -0.0102
49 | CGGAAAGA | -0.135
50 | AAATTACC | 0.365

Row | Sequence | binding signal [E-score]
51 | CCTAGAAA | 0.16
52 | AACCCCTA | -0.0905
53 | GCTTGAAC | -0.0848
54 | AGCAATGA | -0.189
55 | GGTAATCA | -0.186
56 | AGGCCAAT | -0.176
57 | ATAATGTC | 0.112
58 | CAAATTAC | 0.33
59 | CTGAGTCA | -0.156
60 | GGTTCAAC | -0.0853
61 | AAAAGTAG | 0.344
62 | GAGGCTGA | -0.165
63 | AAACTATT | 0.448
64 | CGTAGAAC | 0.207
65 | CCAGTACA | 0.0219
66 | ATATATCG | 0.366
67 | ATAAAATA | 0.396
68 | AAACTACA | 0.387
69 | ATGTATAG | 0.264
70 | TCGTTTAA | 0.00225
71 | TCTAGTAA | 0.265
72 | CTAATTCC | 0.159
73 | GTTTCTAA | -0.0431
74 | ACAGCAAG | -0.0495
75 | AGTTACAT | 0.342

Row | Sequence | binding signal [E-score]
76 | GGTCCTTA | 0.0575
77 | CGTCAACC | -0.182
78 | CAACGGAC | -0.085
79 | AAGTGACT | -0.0548
80 | AGTAGTAA | 0.404
81 | TATACATA | 0.401
82 | CGCTTAGA | -0.0215
83 | CTATTAAA | 0.0376
84 | CGGTAGTA | 0.391
85 | ATTATTAA | 0.199
86 | ACATATTG | 0.232
87 | AATCTAGT | 0.282
88 | CGATAGTA | 0.382
89 | CGCAGAAG | -0.171
90 | AACAGTAA | 0.285
91 | ATAGAATC | 0.274
92 | TATAGTGA | 0.199
93 | CTTTGTCC | -0.101
94 | AGCCAACC | -0.074
95 | ATACAAAT | 0.337
96 | ATTTTCTC | 0.255
97 | GGTTATAA | 0.0781
98 | GAATTACA | 0.275
99 | AGCGCCGG | -0.146
100 | ACCTCTTA | 0.191

Row | Sequence | binding signal [E-score]
101 | AACATACT | 0.0962
102 | GTACTGCA | 0.119
103 | GGTAAAAA | 0.379
104 | GTCGGTTA | 0.00256
105 | ATAGTAAA | 0.357
106 | TGTAGTAA | 0.286
107 | ATGTTTAC | 0.00161
108 | AGAACGCC | 0.0453
109 | ACTAGATA | 0.403
110 | TGGTAAAA | 0.337
111 | CGACCGGA | -0.00838
112 | CAAATATC | 0.231
113 | CCTTCTCC | -0.165
114 | AATCTGTG | -0.0756
115 | TACTACCA | 0.404
116 | AATACACA | 0.173
117 | CATGTAGA | 0.327
118 | TGTAAACA | 0.079
119 | GTGCTATA | 0.202
120 | AGTCCTCC | -0.0852
121 | CAAGGTAA | 0.166
122 | AATGTCGC | 0.0115
123 | CAGGTAGA | 0.223
124 | CTAGTCGA | 0.131
125 | CGTCCACC | -0.198

Row | Sequence | binding signal [E-score]
126 | AACCAGTA | 0.278
127 | AACCGGTA | 0.182
128 | TATAAAGA | -0.131
129 | GTCAGGAC | -0.147
130 | TAATATAA | 0.309
131 | GATAGCGC | 0.191
132 | TCTATGCA | 0.172
133 | GTTGAATA | 0.173
134 | CTTAACTA | 0.273
135 | CTCCACTA | 0.107
136 | ATCTACGA | 0.333
137 | AACTAGTG | 0.376
138 | AACTAAAT | 0.379
139 | ATACAGTA | 0.385
140 | GAGAGCTC | -0.123
141 | ACGTGGGG | -0.173
142 | ACATTTGC | 0.205
143 | CAGTAAAA | 0.188
144 | ACCTAGTA | 0.233
145 | GAGAGTGC | -0.103
146 | GTATTGTA | 0.212
147 | GATAGATC | 0.268
148 | AAATTCTT | 0.105
149 | ATACTAAC | 0.103
150 | ACGATGCT | 0.0784

Row | Sequence | binding signal [E-score]
151 | ACAGTAGA | 0.364
152 | GCAGCAAC | -0.161
153 | GCTCGGTA | 0.0228
154 | AAAATCTC | 0.242
155 | TATTTAAA | 0.186
156 | ACTAATAT | 0.342
157 | TTGTACAA | 0.342
158 | GATAGTTA | 0.373
159 | CATAATAG | 0.136
160 | TATACAAA | 0.347
161 | GAGTACTA | 0.0418
162 | CGTGTTAC | 0.0253
163 | AGTAAAAG | 0.267
164 | CAGTGGGA | -0.131
165 | GAATGGTA | 0.39
166 | TATAGTCA | 0.119
167 | ACGCACCA | -0.186
168 | GGTCCCAA | -0.183
169 | AATCTAGA | 0.331
170 | GCATGTAC | 0.163
171 | GACTAGTC | 0.0585
172 | ATAGCTAC | 0.31
